Source: PubChem BioAssay AID493169 (National Center for Advancing Translational Sciences (NCATS), 2011)
Inconclusive results are not listed. Entries that show only a call come without a potency. The source made the active and inactive calls. Calls follow the shape of the dose curve; as a rule, active = well fitted inhibition curve with a large enough effect; inconclusive = small, poorly fitted or top-dose-only effect; inactive = flat fitted curve, though single readings scatter.

test: CHOP2 Reporter Counterscreen Assay for Inhibitors of Ubiquitin-specific Protease USP2a; conditions: purified enterokinase, fluorogenic substrate, 485/531 nm; series mostly up to 38.3 µM;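 also: activated enterokinase alone at 50 pM in a cell-free format rather than USP2a or CHOP2; nearly all actives have a fitted effect of over 55% in size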
How it was run: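 Cell-free counterscreen with pre-activated enterokinase alone (50 pM final) in 20mM Tris-HCl pH 8.0, 2mM CaCl2, 2mM beta-mercaptoethanol, 0.05% CHAPS; compound preincubation 30 min RT, reporter substrate 25nM final, fluorescence read after 10 min (Ex 485/Em 531).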
Potency is read from the fitted curve at half-maximal effect.

SMILES | Potency
CC(C)CCn1c(CN2CCN(C(=O)c3ccco3)CC2)nc2c1c(=O)n(C)c(=O)n2C | inactive
COCc1c(C(=O)OCC(=O)c2c(N)n(CC(C)C)c(=O)n(C)c2=O)oc2ccccc12 | inactive
CCOC(=O)N1CCN(C(=O)CN(c2ccc(C)c(C)c2)S(=O)(=O)c2ccccc2)CC1 | inactive
COCCCNC(=O)C1CCN(c2nc(C)cc(C)n2)CC1 | inactive
Cc1ccc(N(CC(=O)Nc2ccc(S(=O)(=O)N3CCOCC3)cc2)S(C)(=O)=O)cc1C | inactive
COC(=O)C1Sc2[nH]c(=O)sc2C(c2ccc(Cl)cc2)C1C(=O)OC (stereo not given) | inactive
Nn1c(Nc2ccccc2)nc2ccccc2c1=O | inactive
C#CCOCCOCCOCCNc1nc(N2CCN(C(=O)CCCCCCCCCCNC(=O)Cn3cc(C[C@@H](C)O)nn3)CC2)nc(N2CCN(C(=O)CCCCCCCCCCNC(=O)[C@@H]([C@H](C)CC)n3cc(CCCCCN)nn3)CC2)n1 | 5.62 µM (active)
Cc1cccc(-c2nnc3n2N=C(c2ccc(Br)cc2)CS3)c1 | inactive
CC(=O)COc1ccc2c(-c3ccccc3)cc(=O)oc2c1 | inactive
O=C(c1ccco1)N1CCN(C(c2cccs2)c2sc3ncnn3c2O)CC1 (stereo not given) | inactive
Cc1cc(Cl)ccc1NC(=S)NCCCN1CCCC1=O | inactive
CC(=O)c1ccc(NC(=O)CC(NCCC2=CCCCC2)C(=O)O)cc1 (stereo not given) | inactive
CCOC(=O)c1c(-c2ccc(C)o2)csc1NC(=O)COC(=O)c1ccc(NC(N)=O)cc1 | inactive
COc1cc(OC)cc(-c2c(C#Cc3ccsc3)c3cc(-c4ccc(OC)c(F)c4)ccc3n2C)c1 | inactive
CCc1nnc(NC(=O)CSc2nccn2-c2cccc(C)c2)s1 | inactive
Cc1ccc([C@@H]2CC=C(C(=O)O)[C@H](c3cccc(Cl)c3)N2S(=O)(=O)c2ccc(C)cc2)cc1 | inactive
CSCCC(NC(=O)c1cc(C(C)(C)C)oc1C)C(=O)O (stereo not given) | inactive
CN(c1cccc(NC(=O)Nc2cccc(Cl)c2)c1)S(C)(=O)=O | inactive
N#CNC(=Nc1cccc(F)c1)SCc1cccc(F)c1 | inactive

SMILES | Potency
Cc1cc(C(=O)Nc2ccccc2N2CCOCC2)c2ccccc2n1 | inactive
CC1(C)CC(=O)C2=C(C1)Oc1ncn(CCCO)c(=N)c1C2c1ccccc1 (stereo not given) | inactive
CC1CCCCC1NC(=O)CSCC(=O)O (stereo not given) | inactive
CCC(=O)Nc1c2c(nn1-c1ccc(F)cc1)CS(=O)C2 (stereo not given) | inactive
O=C1Nc2ccc(S(=O)(=O)N3CCCCCC3)c3cccc1c23 | inactive
O=C(N/N=C/c1ccc(-c2ccc(S(=O)(=O)Nc3ncccn3)cc2)o1)c1cc2ccccc2cc1O | 3.98 µM (active)
COc1ccccc1N1CCN(c2cc(C)nc3nc(C)nn23)CC1 | inactive
CCC(C)c1ccc(O)c(N)c1 (stereo not given) | inactive
CCOC(=O)Cn1c(=O)oc2cc(S(=O)(=O)Nc3cc(Cl)ccc3OC)ccc21 | inactive
O=C1NC(=Nc2ccc3ccccc3c2)S/C1=C/c1ccco1 | 10 µM (active)
CCOC(=O)C1CCN(CC(O)COc2ccc(C(C)(C)C)cc2)CC1 (stereo not given) | inactive
CCOC(=O)c1[nH]c2ccc(OC)cc2c1NC(=O)CCN1CCC(C)CC1 | inactive
CC1=NC(C(F)(F)F)(C(F)(F)F)C2=C(CC(C)(C)CC2=O)N1Cc1ccco1 | inactive
CCCc1cc(=O)oc2cc(C)c(CN3CCCC3)c(O)c12 | inactive
Cc1ccc(NC(=O)CS(=O)CC(=O)Nc2ccc(N3CCOCC3)cc2)cc1Cl (stereo not given) | inactive
CCn1c(COc2ccccc2)nnc1SCC(=O)CC(=O)Nc1ccccc1OC | inactive
C#CCOCCOCCOCCNc1nc(N2CCN(C(=O)CCCCCCCCCCNC(=O)Cn3cc(CCCCCN)nn3)CC2)nc(N2CCN(C(=O)CCCCCCCCCCNC(=O)[C@H]([C@@H](C)CC)n3cc(CCCCCN)nn3)CC2)n1 | 5.62 µM (active)
Cc1cc(C)c(NC(=O)C[N+](C)(C)CC(O)COc2cccc3ccccc23)c(C)c1 (stereo not given) | inactive
COc1ccc(OCC(=O)NCCNC(=O)c2cccnc2)cc1 | inactive
O=C(COc1ccccc1)NCCSc1ccccc1 | inactive
